For assay [1], the system named is Nanoluciferase (engineered Oplophorus gracilirostris luciferase). Put plainly: Primary Nanoluciferase (NLuc) qHTS assay for identification of artifact compounds. (AID 1845222).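 Note: 0% = DMSO and -100% = no enzyme.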 Put shortly:
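Luminescence read-out of secreted NLuc in S16 cell conditioned medium (1:55); compounds tested with 15 min RT preincubation, then Nano-Glo substrate 1:100, 5 min. % inhibition vs no-enzyme and DMSO controls, 4-parameter Hill fit.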
For orientation: Quantitative high-throughput screening tests each substance at several concentrations.

Assay [2] can be described thus: Primary redox qHTS assay for identification of artifact compounds. (AID 1845223).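 Note: 0% = DMSO and 100% = reference compound.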 A digest of the protocol:
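Amplex Red (25 uM) and HRP (250 mU/mL) in HBSS, with compounds for 15 min, then 250 uM DTT for 30 min, room temperature, dark. Fluorescence 525/598 nm read; normalized to DMSO and 10 uM DA3003; Hill fit.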

Assay [3] can be described thus: qHTS profiling for inhibitors of Plasmodium falciparum proliferation (AID 504749).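 For activity, negative = inhibition: 0% = DMSO vehicle and full inhibition = artemisinin control.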 Note: nearly all actives have a fitted effect of over 60% in size. Note: potency is the fitted concentration of half-maximal effect. The conditions noted are these: P. falciparum in erythrocytes, SYBR Green DNA, 72 h, at 28.7 µM (top of the series). Put shortly:
(§1)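 P. falciparum-infected erythrocytes (0.3% parasitemia, 2.5% hematocrit final) were exposed to compounds for 72 h at 37 C in 5% CO2, then lysed with SYBR Green buffer overnight at room temperature; parasite DNA fluorescence was normalized to artemisinin and DMSO controls.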

Assay [4] has as its system 3D7. Described as above. The conditions noted are these: P. falciparum in erythrocytes, SYBR Green DNA, 72 h; series mostly up to 28.7 µM. A digest of the protocol:
as §1

The subject of assay [5] is 7G8. The description is as above. The conditions noted are these: P. falciparum in erythrocytes, SYBR Green DNA, 72 h; series mostly up to 28.7 µM. Put shortly:
as §1

Assay [6] concerns AA1029. The assay is described as above. The conditions noted are these: P. falciparum in erythrocytes, SYBR Green DNA, 72 h; series mostly up to 28.7 µM. A digest of the protocol: as §1
Assay [7] deals with AS120. The description is as above. The conditions noted are these: P. falciparum in erythrocytes, SYBR Green DNA, 72 h; series mostly up to 28.7 µM. A digest of the protocol: as §1
The test system of assay [8] is ATS189. The description is as above. The conditions noted are these: P. falciparum in erythrocytes, SYBR Green DNA, 72 h; series mostly up to 28.7 µM. A digest of the protocol:
as §1

In assay [9] the test system is ATS95. The assay is described as above. The conditions noted are these: P. falciparum in erythrocytes, SYBR Green DNA, 72 h; series mostly up to 28.7 µM. A digest of the protocol: as §1
For assay [10], the system named is C2A. The assay is described as above. The conditions noted are these: P. falciparum in erythrocytes, SYBR Green DNA, 72 h; series mostly up to 28.7 µM. A digest of the protocol:
as §1

Assay [11] is described as follows: qHTS drug screen for cell cycle checkpoint inhibitors in PARPi-resistant BRCA-mutant ovarian cancer cell lines. (AID 1963452; calls by dose curve). The conditions noted are these: PEO1/OlaR viability, CellTiter-Glo luminescence, 96 h, stronger effect = lower value. Put shortly: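 PEO1, PEO4 and PEO1/OlaR ovarian cancer cells, 600 per well, exposed 96 h at 37C to a dilution series. Viability read by CellTiter-Glo luminescence, normalized to DMSO and empty wells; activity summarized as Z-AUC.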

Setting [12] is: measured here: PEO1 parental Z-AUC.

Records with an inconclusive call do not appear. Active and inactive are the calls of the source. Unless noted, calls come from the whole dose curve; as a rule, active = well fitted curve in the direction sought with a large enough effect; inconclusive = small, poorly fitted or top-dose-only effect, or another doubt; inactive = no such curve, though single readings can be large; an effect the other way counts as inactive or inconclusive. Where a SMILES comes first, the peptide text is derived from it. [ ]: non-standard residue; d: D form. pGlu = O=C1CC[C@@H](C(=O)O)N1; Thz = O=C(O)[C@@H]1CSCN1

In the case of `O=C1CC[C@@H](C(=O)N2CSC[C@H]2C(=O)O)N1` ([pGlu]-[Thz]-OH), the Potency entry in assay [1], in assay [4], in [5], in [6], in [7] and in assay [8] was “inactive” throughout. Further, the Potency entry in [9] and in assay [10] was “inactive” in each case. Also, the result in assay [2] was inactive. For the same molecule, the activity, negative = inhibition is 14.8% (inactive) in assay [3] (parasite line A) and 2.84% (inactive) in assay [3] (parasite line B).

As for `O=C(O)[C@H](CC(=O)N1C[C@H]2CCCC[C@H]2C1)Cc1ccccc1`, the Potency result in [1], in assay [4], in assay [5], in [6], in assay [7] and in [8] was “inactive” each time. In addition, the Potency result in assay [9] and in assay [10] was “inactive” each time. Further, the molecule was called inactive in assay [2]. In addition, the Z-AUC was -0.763 (inactive) in assay [11], -0.735 in [11] (setting [12]) and -0.83 in assay [11] (measured here: PEO4 Z-AUC). In addition, the results for the activity, negative = inhibition in assay [3] (parasite line A) and in [3] (parasite line B) were 9.74% (inactive) and 2.21% (inactive), respectively.

Consider `O=C(O)Cc1cccc(-c2cc(CCCCCCc3ccc(O[C@H]4O[C@H](CO)[C@@H](O)[C@H](O)[C@@H]4O)c(-c4cccc(CC(=O)O)c4)c3)ccc2O[C@H]2O[C@H](CO)[C@@H](O)[C@H](O)[C@@H]2O)c1`, for which the activity, negative = inhibition in assay [1] was 3.7% [at 0.464 µM] (inactive). The redox activity (% of DA3003) in [2] is 1.45% [at 0.461 µM] (inactive).

For `COC(=O)C1=C(C)NC(C)=C(C(=O)OC)C1c1cccc(NC(=O)NCCCN2CCC(c3cccc(OC)c3)CC2)c1`, the Potency entry in assay [1] was “inactive”. For the same molecule, in assay [2], the outcome was inactive.

In the case of `CC1(C)S[C@@H]2[C@H](NC(=O)[C@H](NC(=O)N3CCN(S(C)(=O)=O)C3=O)c3ccccc3)C(=O)N2[C@H]1C(=O)O`, the Potency result in assay [1], in assay [4], in assay [5], in assay [6], in assay [7] and in assay [8] was “inactive” in each case. Further, the Potency result in assay [9] and in [10] was “inactive” each time. The activity, negative = inhibition is -8.81% (inactive) in assay [3] (parasite line A) and -7.98% (inactive) in [3] (parasite line B).

Regarding `COc1cc(/C=C/C(=O)N2CCN(CC(=O)N3CCCC3)CC2)cc(OC)c1OC`, the Potency entry in assay [1], in assay [4], in assay [6], in assay [8], in assay [9] and in assay [10] was “inactive” in each case. Further, the outcome in [2] was inactive. For the same molecule, the figures for the activity, negative = inhibition in [3] (parasite line A) and in assay [3] (parasite line B) were 1.12% (inactive) and 8.7% (inactive), respectively. For the same molecule, in assay [5], the Potency was 10 µM (active).

As for `CCCCN(CC)c1nc(C)nc2c1c(C)cn2-c1c(C)cc(C)cc1C`, the Potency result in assay [1] is “inactive”. In assay [2], the molecule was called inactive.

Consider `CCNc1nc2c(ncn2[C@H]2C[C@H](O)[C@@H](CO)O2)c(=O)[nH]1`, for which, in [1], the Potency result is “inactive”. In addition, the call in [2] was inactive.

Regarding `COc1cc(CNC(=O)CCCC/C=C/C(C)C)ccc1O`, the Potency entry in assay [1], in assay [4], in assay [5], in assay [6], in [7] and in assay [8] was “inactive” in each case. Also, the Potency result in [9] and in assay [10] was “inactive” each time. Moreover, the outcome in [2] was inactive. The Z-AUC in assay [11] is 1.64 (inactive); in assay [11] (setting [12]), 1.45; in assay [11] (measured here: PEO4 Z-AUC) it was 1.46. For the same molecule, the results for the activity, negative = inhibition in assay [3] (parasite line A) and in assay [3] (parasite line B) were -2.8% (inactive) and 8.8% (inactive), respectively.

With `CS(=O)(=O)c1ccc(-n2nc(C(F)(F)F)cc2-c2ccc(F)cc2)cc1`, in assay [1], the Potency result was “inactive”. In assay [2], the molecule was called inactive.

With `CC1(C)[C@@H](O[C@H]2O[C@H](C(=O)O)[C@@H](O)[C@H](O)[C@H]2O[C@@H]2O[C@H](C(=O)O)[C@@H](O)[C@H](O)[C@H]2O)CC[C@]2(C)[C@H]3C(=O)C=C4[C@@H]5C[C@@](C)(C(=O)O)CC[C@]5(C)CC[C@@]4(C)[C@]3(C)CC[C@@H]12`, the outcome in assay [2] was inactive.

Consider `C/C(=N\O)c1ccc(OCC(=O)N2CCCCC2)cc1`, for which the Potency entry in assay [1] was “inactive”. For the same molecule, the result in [2] was inactive.

For `NS(=O)(=O)c1ccc(-n2nc(C(F)(F)F)cc2-c2ccc(Cl)cc2)cc1`, in assay [1], the Potency entry was “inactive”. Besides, the call in assay [2] was inactive.

Take `CC1(C)S[C@@H]2[C@H](NC(=O)[C@H](N)c3ccc(O)cc3)C(=O)N2[C@H]1C(=O)O`: the Potency result in [1] is “inactive”. In addition, the molecule was called inactive in assay [2].

`Cc1onc(-c2c(F)cccc2Cl)c1C(=O)N[C@@H]1C(=O)N2[C@@H]1SC(C)(C)[C@@H]2C(=O)O`: the Potency result in assay [1] is “inactive”.

These data come from PubChem BioAssay (NCATS).
